# Where a chain is given by its changes, count along the chain named.
# Legend:
# Assay in all cases: PBM; 200 nM protein, PBS
# Conditions in all cases: dsDNA, one strand shown
# HOXB9 [1] = biological target: HOXB9 (Homo sapiens, UniProt P17482 171-250, T197M)
# HOXC9 [2] = biological target: HOXC9 (Homo sapiens, UniProt P31274 178-260, K195R)
# HOXB9 [3] = biological target: HOXB9 (Homo sapiens, UniProt P17482 171-250)
# HOXC9 [4] = biological target: HOXC9 (Homo sapiens, UniProt P31274 178-260)
# Sequence of HOXC9 (Homo sapiens, UniProt P31274 178-260) (P31274 178-260): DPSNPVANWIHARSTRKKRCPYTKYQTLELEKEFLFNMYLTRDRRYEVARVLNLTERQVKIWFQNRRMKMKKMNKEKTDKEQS
# HOXD13 [5] = biological target: HOXD13 (Homo sapiens, UniProt P35453 263-343, T313R)
# Sequence of HOXD13 (Homo sapiens, UniProt P35453 263-343, T313R) (P35453 263-343 T313R): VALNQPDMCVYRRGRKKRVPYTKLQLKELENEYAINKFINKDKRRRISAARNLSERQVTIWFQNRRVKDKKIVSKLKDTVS
# HOXC9 [6] = biological target: HOXC9 (Homo sapiens, UniProt P31274 178-260, R193K)
# Sequence of HOXC9 (Homo sapiens, UniProt P31274 178-260, R193K) (P31274 178-260 R193K): as the sequence (P31274 178-260) above, with R16K counted along it
# HOXD13 [7] = biological target: HOXD13 (Homo sapiens, UniProt P35453 263-343)
# Sequence of HOXD13 (Homo sapiens, UniProt P35453 263-343) (P35453 263-343): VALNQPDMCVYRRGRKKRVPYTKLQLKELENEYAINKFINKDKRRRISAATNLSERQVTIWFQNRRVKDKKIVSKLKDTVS
# HOXC10 [8] = biological target: HOXC10 (Homo sapiens, UniProt Q9NYD6 254-340, K271E)
# Sequence of HOXC10 (Homo sapiens, UniProt Q9NYD6 254-340, K271E) (Q9NYD6 254-340 K271E): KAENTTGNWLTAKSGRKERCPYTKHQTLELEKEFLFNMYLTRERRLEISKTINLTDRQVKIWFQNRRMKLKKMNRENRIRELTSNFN
# HOXD13 [9] = biological target: HOXD13 (Homo sapiens, UniProt P35453 263-343, T313A)
# Sequence of HOXD13 (Homo sapiens, UniProt P35453 263-343, T313A) (P35453 263-343 T313A): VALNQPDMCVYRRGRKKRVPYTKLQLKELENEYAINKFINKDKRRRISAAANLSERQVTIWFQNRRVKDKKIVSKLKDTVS
# HOXB9 [10] = biological target: HOXB9 (Homo sapiens, UniProt P17482 171-250, R186Q)
# Sequence of HOXB9 (Homo sapiens, UniProt P17482 171-250, R186Q) (P17482 171-250 R186Q): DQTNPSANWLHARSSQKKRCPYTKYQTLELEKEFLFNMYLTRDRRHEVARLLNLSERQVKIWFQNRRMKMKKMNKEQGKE
# HOXC9 [11] = biological target: HOXC9 (Homo sapiens, UniProt P31274 178-260, R222W)
# Sequence of HOXC9 (Homo sapiens, UniProt P31274 178-260, R222W) (P31274 178-260 R222W): as the sequence (P31274 178-260) above, with R45W counted along it
# HOXA7 [12] = biological target: HOXA7 (Homo sapiens, UniProt P31268 116-202)
# Sequence of HOXA7 (Homo sapiens, UniProt P31268 116-202) (P31268 116-202): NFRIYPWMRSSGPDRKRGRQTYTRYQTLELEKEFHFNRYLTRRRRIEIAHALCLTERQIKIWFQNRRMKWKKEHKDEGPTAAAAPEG
# PRRX1 = PRRX1 (Homo sapiens, UniProt P54821 80-166, F113S)
# Sequence of PRRX1 (P54821 80-166 F113S): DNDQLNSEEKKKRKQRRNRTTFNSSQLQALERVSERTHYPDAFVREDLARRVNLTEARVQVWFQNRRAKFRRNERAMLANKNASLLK
# HOXB6 [13] = biological target: HOXB6 (Homo sapiens, UniProt P17509 132-218, K202E)
# Sequence of HOXB6 (Homo sapiens, UniProt P17509 132-218, K202E) (P17509 132-218 K202E): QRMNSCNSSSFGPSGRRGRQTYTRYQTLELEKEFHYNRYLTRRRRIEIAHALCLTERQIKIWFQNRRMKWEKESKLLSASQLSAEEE
# HOXA4 [14] = biological target: HOXA4 (Homo sapiens, UniProt Q00056 201-287, R217L)
# Sequence of HOXA4 (Homo sapiens, UniProt Q00056 201-287, R217L) (Q00056 201-287 R217L): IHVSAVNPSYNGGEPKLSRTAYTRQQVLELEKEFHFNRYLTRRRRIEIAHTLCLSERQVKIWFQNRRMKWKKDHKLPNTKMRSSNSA
# MSX2 = MSX2 (Homo sapiens, UniProt P35548 130-214, R199I)
# Sequence of MSX2 (P35548 130-214 R199I): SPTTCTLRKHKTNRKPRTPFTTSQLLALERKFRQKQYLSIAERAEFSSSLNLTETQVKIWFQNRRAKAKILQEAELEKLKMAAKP
# HOXA7 [15] = biological target: HOXA7 (Homo sapiens, UniProt P31268 116-202, W177C)
# Sequence of HOXA7 (Homo sapiens, UniProt P31268 116-202, W177C) (P31268 116-202 W177C): as the sequence (P31268 116-202) above, with W62C counted along it
# HOXA4 [16] = biological target: HOXA4 (Homo sapiens, UniProt Q00056 201-287, W262F)
# Sequence of HOXA4 (Homo sapiens, UniProt Q00056 201-287, W262F) (Q00056 201-287 W262F): as the sequence (Q00056 201-287 R217L) above, with L17R, W62F counted along it
# HOXB6 [17] = biological target: HOXB6 (Homo sapiens, UniProt P17509 132-218)
# Sequence of HOXB6 (Homo sapiens, UniProt P17509 132-218) (P17509 132-218): as the sequence (P17509 132-218 K202E) above, with E71K counted along it
# HOXC10 [18] = biological target: HOXC10 (Homo sapiens, UniProt Q9NYD6 254-340)
# Sequence of HOXC10 (Homo sapiens, UniProt Q9NYD6 254-340) (Q9NYD6 254-340): as the sequence (Q9NYD6 254-340 K271E) above, with E18K counted along it
# ALX4 = ALX4 (Homo sapiens, UniProt Q9H161 200-286, Q225E)
# Sequence of ALX4 (Q9H161 200-286 Q225E): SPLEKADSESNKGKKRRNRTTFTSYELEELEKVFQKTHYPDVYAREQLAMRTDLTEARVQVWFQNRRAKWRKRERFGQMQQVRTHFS
# ALX1 [19] = biological target: ALX1 (Homo sapiens, UniProt Q15699 118-204, L144V)
# Sequence of ALX1 (Homo sapiens, UniProt Q15699 118-204, L144V) (Q15699 118-204 L144V): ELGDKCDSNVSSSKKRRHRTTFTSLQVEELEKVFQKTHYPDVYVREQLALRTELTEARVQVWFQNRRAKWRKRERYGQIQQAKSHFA
# ALX1 [20] = biological target: ALX1 (Homo sapiens, UniProt Q15699 118-204, L144R)
# Sequence of ALX1 (Homo sapiens, UniProt Q15699 118-204, L144R) (Q15699 118-204 L144R): as the sequence (Q15699 118-204 L144V) above, with V27R counted along it
# ALX1 [21] = biological target: ALX1 (Homo sapiens, UniProt Q15699 118-204)
# Sequence of ALX1 (Homo sapiens, UniProt Q15699 118-204) (Q15699 118-204): as the sequence (Q15699 118-204 L144V) above, with V27L counted along it
# VAX1 [22] = biological target: VAX1 (Homo sapiens, UniProt Q5SQQ9 86-172)
# Sequence of VAX1 (Homo sapiens, UniProt Q5SQQ9 86-172) (Q5SQQ9 86-172): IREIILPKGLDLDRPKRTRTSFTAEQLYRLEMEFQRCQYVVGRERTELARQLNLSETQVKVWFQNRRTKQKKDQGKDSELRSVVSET
# VAX1 [23] = biological target: VAX1 (Homo sapiens, UniProt Q5SQQ9 86-172, T142I)
# Sequence of VAX1 (Homo sapiens, UniProt Q5SQQ9 86-172, T142I) (Q5SQQ9 86-172 T142I): as the sequence (Q5SQQ9 86-172) above, with T57I counted along it
# VAX1 [24] = biological target: VAX1 (Homo sapiens, UniProt Q5SQQ9 86-172, K157R)
# Sequence of VAX1 (Homo sapiens, UniProt Q5SQQ9 86-172, K157R) (Q5SQQ9 86-172 K157R): as the sequence (Q5SQQ9 86-172) above, with K72R counted along it
# PAX4 [25] = biological target: T1, PAX4 (Homo sapiens, UniProt O43316 9-242, R200K)
# T1 sequence: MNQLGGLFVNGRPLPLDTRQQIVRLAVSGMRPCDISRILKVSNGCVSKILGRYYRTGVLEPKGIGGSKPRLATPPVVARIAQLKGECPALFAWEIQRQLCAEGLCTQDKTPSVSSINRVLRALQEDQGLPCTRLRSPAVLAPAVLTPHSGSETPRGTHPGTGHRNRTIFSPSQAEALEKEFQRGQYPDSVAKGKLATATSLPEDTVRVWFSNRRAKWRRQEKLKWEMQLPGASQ
# ALX3 [26] = biological target: ALX3 (Homo sapiens, UniProt O95076 139-225, N203Q)
# Sequence of ALX3 (Homo sapiens, UniProt O95076 139-225, N203Q) (O95076 139-225 N203Q): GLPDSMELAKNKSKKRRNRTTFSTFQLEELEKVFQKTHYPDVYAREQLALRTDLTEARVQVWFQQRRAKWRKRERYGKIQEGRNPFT
# PAX4 [27] = biological target: T2, PAX4 (Homo sapiens, UniProt O43316 9-242, F177V)
# T2 sequence: T1 sequence with F169V, K192R
# PAX4 [28] = biological target: T3, PAX4 (Homo sapiens, UniProt O43316 9-242, F177Y)
# T3 sequence: T1 sequence with F169Y, K192R
# PAX4 [29] = biological target: T4, PAX4 (Homo sapiens, UniProt O43316 9-242, R227W)
# T4 sequence: T1 sequence with K192R, R219W
# ALX3 [30] = biological target: ALX3 (Homo sapiens, UniProt O95076 139-225, N203S)
# Sequence of ALX3 (Homo sapiens, UniProt O95076 139-225, N203S) (O95076 139-225 N203S): as the sequence (O95076 139-225 N203Q) above, with Q65S counted along it
# Sequence of HOXB9 (Homo sapiens, UniProt P17482 171-250) (P17482 171-250): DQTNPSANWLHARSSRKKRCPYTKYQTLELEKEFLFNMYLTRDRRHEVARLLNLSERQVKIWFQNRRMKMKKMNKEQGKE
# Sequence of HOXB9 (Homo sapiens, UniProt P17482 171-250, T197M) (P17482 171-250 T197M): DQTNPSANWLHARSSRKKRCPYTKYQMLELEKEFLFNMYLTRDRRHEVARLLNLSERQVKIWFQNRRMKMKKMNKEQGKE
# Sequence of HOXC9 (Homo sapiens, UniProt P31274 178-260, K195R) (P31274 178-260 K195R): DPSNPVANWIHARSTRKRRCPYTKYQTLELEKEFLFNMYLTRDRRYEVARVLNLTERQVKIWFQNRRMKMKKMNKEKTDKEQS
sequence,measurement,setting,value
CCATAAAC,binding signal,HOXB9 [1],"9.33 upbm affinity estimate (log intensity, higher = more binding, comparable within an allelic series)"
same,binding signal,HOXC9 [2],"12.4 upbm affinity estimate (log intensity, higher = more binding, comparable within an allelic series)"
same,binding signal,HOXB9 [3],"11.8 upbm affinity estimate (log intensity, higher = more binding, comparable within an allelic series)"
same,binding signal,HOXC9 [4],"12.6 upbm affinity estimate (log intensity, higher = more binding, comparable within an allelic series)"
same,binding signal,HOXD13 [5],"10.8 upbm affinity estimate (log intensity, higher = more binding, comparable within an allelic series)"
same,binding signal,HOXC9 [6],"12.5 upbm affinity estimate (log intensity, higher = more binding, comparable within an allelic series)"
same,binding signal,HOXD13 [7],"12.1 upbm affinity estimate (log intensity, higher = more binding, comparable within an allelic series)"
same,binding signal,HOXC10 [8],"11.3 upbm affinity estimate (log intensity, higher = more binding, comparable within an allelic series)"
same,binding signal,HOXD13 [9],"11.8 upbm affinity estimate (log intensity, higher = more binding, comparable within an allelic series)"
same,binding signal,HOXB9 [10],"11.5 upbm affinity estimate (log intensity, higher = more binding, comparable within an allelic series)"
same,binding signal,HOXC9 [11],"10.8 upbm affinity estimate (log intensity, higher = more binding, comparable within an allelic series)"
AATTACCA,binding signal,HOXB9 [1],"10.1 upbm affinity estimate (log intensity, higher = more binding, comparable within an allelic series)"
same,binding signal,HOXA7 [12],"11.2 upbm affinity estimate (log intensity, higher = more binding, comparable within an allelic series)"
same,binding signal,PRRX1,"11.1 upbm affinity estimate (log intensity, higher = more binding, comparable within an allelic series)"
same,binding signal,HOXB6 [13],"9.98 upbm affinity estimate (log intensity, higher = more binding, comparable within an allelic series)"
same,binding signal,HOXA4 [14],"11.9 upbm affinity estimate (log intensity, higher = more binding, comparable within an allelic series)"
same,binding signal,MSX2,"12.2 upbm affinity estimate (log intensity, higher = more binding, comparable within an allelic series)"
same,binding signal,HOXA7 [15],"8.87 upbm affinity estimate (log intensity, higher = more binding, comparable within an allelic series)"
same,binding signal,HOXA4 [16],"11.4 upbm affinity estimate (log intensity, higher = more binding, comparable within an allelic series)"
same,binding signal,HOXB6 [17],"11.7 upbm affinity estimate (log intensity, higher = more binding, comparable within an allelic series)"
GAGTCTCC,binding signal,HOXB9 [1],"8.54 upbm affinity estimate (log intensity, higher = more binding, comparable within an allelic series)"
same,binding signal,HOXC10 [18],"10 upbm affinity estimate (log intensity, higher = more binding, comparable within an allelic series)"
same,binding signal,HOXB9 [3],"8.49 upbm affinity estimate (log intensity, higher = more binding, comparable within an allelic series)"
same,binding signal,HOXC10 [8],"9.99 upbm affinity estimate (log intensity, higher = more binding, comparable within an allelic series)"
same,binding signal,HOXB9 [10],"8.45 upbm affinity estimate (log intensity, higher = more binding, comparable within an allelic series)"
TCAATAAA,binding signal,HOXB9 [1],"9.75 upbm affinity estimate (log intensity, higher = more binding, comparable within an allelic series)"
same,binding signal,HOXC10 [18],"12.2 upbm affinity estimate (log intensity, higher = more binding, comparable within an allelic series)"
same,binding signal,ALX4,"11.2 upbm affinity estimate (log intensity, higher = more binding, comparable within an allelic series)"
same,binding signal,HOXB9 [3],"11.8 upbm affinity estimate (log intensity, higher = more binding, comparable within an allelic series)"
same,binding signal,HOXD13 [5],"11 upbm affinity estimate (log intensity, higher = more binding, comparable within an allelic series)"
same,binding signal,HOXD13 [7],"12 upbm affinity estimate (log intensity, higher = more binding, comparable within an allelic series)"
same,binding signal,HOXC10 [8],"11.6 upbm affinity estimate (log intensity, higher = more binding, comparable within an allelic series)"
same,binding signal,HOXD13 [9],"11.7 upbm affinity estimate (log intensity, higher = more binding, comparable within an allelic series)"
same,binding signal,HOXB9 [10],"11.5 upbm affinity estimate (log intensity, higher = more binding, comparable within an allelic series)"
same,binding signal,HOXC9 [11],"11.3 upbm affinity estimate (log intensity, higher = more binding, comparable within an allelic series)"
CCCAGGCC,binding signal,HOXB9 [1],"8.39 upbm affinity estimate (log intensity, higher = more binding, comparable within an allelic series)"
same,binding signal,HOXC9 [2],"9.5 upbm affinity estimate (log intensity, higher = more binding, comparable within an allelic series)"
same,binding signal,HOXB9 [3],"8.27 upbm affinity estimate (log intensity, higher = more binding, comparable within an allelic series)"
same,binding signal,HOXC9 [4],"9.64 upbm affinity estimate (log intensity, higher = more binding, comparable within an allelic series)"
same,binding signal,ALX1 [19],"6.55 upbm affinity estimate (log intensity, higher = more binding, comparable within an allelic series)"
same,binding signal,HOXC9 [6],"9.51 upbm affinity estimate (log intensity, higher = more binding, comparable within an allelic series)"
same,binding signal,ALX1 [20],"6.47 upbm affinity estimate (log intensity, higher = more binding, comparable within an allelic series)"
same,binding signal,HOXB9 [10],"8.29 upbm affinity estimate (log intensity, higher = more binding, comparable within an allelic series)"
same,binding signal,HOXC9 [11],"9.62 upbm affinity estimate (log intensity, higher = more binding, comparable within an allelic series)"
same,binding signal,ALX1 [21],"6.28 upbm affinity estimate (log intensity, higher = more binding, comparable within an allelic series)"
CTGCTCCC,binding signal,HOXB9 [1],"8.68 upbm affinity estimate (log intensity, higher = more binding, comparable within an allelic series)"
same,binding signal,HOXC10 [18],"10.1 upbm affinity estimate (log intensity, higher = more binding, comparable within an allelic series)"
same,binding signal,HOXB9 [3],"8.67 upbm affinity estimate (log intensity, higher = more binding, comparable within an allelic series)"
same,binding signal,HOXC10 [8],"10.1 upbm affinity estimate (log intensity, higher = more binding, comparable within an allelic series)"
same,binding signal,VAX1 [22],"7.16 upbm affinity estimate (log intensity, higher = more binding, comparable within an allelic series)"
same,binding signal,HOXB9 [10],"8.65 upbm affinity estimate (log intensity, higher = more binding, comparable within an allelic series)"
same,binding signal,VAX1 [23],"7.2 upbm affinity estimate (log intensity, higher = more binding, comparable within an allelic series)"
same,binding signal,VAX1 [24],"7.01 upbm affinity estimate (log intensity, higher = more binding, comparable within an allelic series)"
ATTAAATA,binding signal,HOXB9 [1],"10.1 upbm affinity estimate (log intensity, higher = more binding, comparable within an allelic series)"
same,binding signal,PAX4 [25],"11.7 upbm affinity estimate (log intensity, higher = more binding, comparable within an allelic series)"
same,binding signal,PRRX1,"11.1 upbm affinity estimate (log intensity, higher = more binding, comparable within an allelic series)"
same,binding signal,HOXB6 [13],"10 upbm affinity estimate (log intensity, higher = more binding, comparable within an allelic series)"
same,binding signal,HOXB9 [3],"11.7 upbm affinity estimate (log intensity, higher = more binding, comparable within an allelic series)"
same,binding signal,ALX3 [26],"8.66 upbm affinity estimate (log intensity, higher = more binding, comparable within an allelic series)"
same,binding signal,HOXC9 [6],"12.5 upbm affinity estimate (log intensity, higher = more binding, comparable within an allelic series)"
same,binding signal,PAX4 [27],"10.8 upbm affinity estimate (log intensity, higher = more binding, comparable within an allelic series)"
same,binding signal,PAX4 [28],"11.1 upbm affinity estimate (log intensity, higher = more binding, comparable within an allelic series)"
same,binding signal,HOXB9 [10],"11.5 upbm affinity estimate (log intensity, higher = more binding, comparable within an allelic series)"
same,binding signal,HOXC9 [11],"11.1 upbm affinity estimate (log intensity, higher = more binding, comparable within an allelic series)"
same,binding signal,PAX4 [29],"11 upbm affinity estimate (log intensity, higher = more binding, comparable within an allelic series)"
same,binding signal,ALX3 [30],"8.86 upbm affinity estimate (log intensity, higher = more binding, comparable within an allelic series)"

# Source: paper PMC11006913
